Results reported in PubChem BioAssay (NCI).
This is part of a sample that, as a whole, favours compounds with a hit. Of some 79,000 tested, about 15% had one in any assay. Activity calls are given as the source filed them. No stated cut-off is given here; in the data, active means growth inhibition above about 70%; inactive means the rest.

Columns and labels:
[1] = NCI Yeast Anticancer Drug Screen. Data for the rad52 strain (AID 147);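 further: 0% = growth of vehicle-treated control cultures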; details: S. cerevisiae rad52 mutant growth inhibition, stronger effect = higher value
Outline: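 Screen used a yeast mutant impaired in DNA repair. After compound exposure, growth was measured. Values reflect inhibition compared with vehicle-treated cells.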

[2] = NCI Yeast Anticancer Drug Screen. Data for the wt1 strain (AID 149);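 further: 0% = growth of vehicle-treated wt1 cultures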; details: S. cerevisiae wt1 strain (SPY 50644) growth inhibition, stronger effect = higher value
Outline: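 wt1 yeast, compound-treated; % growth inhibition vs vehicle control.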

[3] = NCI Yeast Anticancer Drug Screen. Data for the rad50EPP+ strain (AID 151);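 further: 0% = growth of vehicle-treated control cultures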; details: S. cerevisiae rad50 mutant strain, stronger effect = higher value
Outline: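 Exposing the rad50EPP+ strain to each compound, growth was compared with vehicle-only cultures to give inhibition.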

[4] = NCI Yeast Anticancer Drug Screen. Data for the mgt1 strain (AID 153); details: S. cerevisiae mgt1 mutant growth inhibition, stronger effect = higher value
Outline: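 Genetically defined yeast (mgt1) treated with compound; inhibition of growth expressed against vehicle-treated controls.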

[5] = NCI Yeast Anticancer Drug Screen. Data for the rad50 strain (AID 155);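 further: 0% = growth of vehicle-only cultures of the same strain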; details: S. cerevisiae rad50 strain growth inhibition, stronger effect = higher value
Outline: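 Genetically altered yeast (DNA repair pathway); compound treatment; growth inhibition vs vehicle ctrl.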

[6] = NCI Yeast Anticancer Drug Screen. Data for the mec2-1 strain (AID 157); details: S. cerevisiae mec2-1 strain, stronger effect = higher value
Outline: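 Readout is yeast growth inhibition, normalised to vehicle-treated controls, in the mec2-1 strain exposed to compound.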

[7] = NCI Yeast Anticancer Drug Screen. Data for the rad14 strain (AID 159);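 further: 0% = growth of vehicle-treated control cultures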; details: S. cerevisiae rad14 strain growth inhibition, stronger effect = higher value
Outline: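 Test compounds were applied to a repair-deficient yeast strain. Its growth was then compared with that of cultures given vehicle alone, and inhibition was expressed relative to those controls.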

[8] = NCI Yeast Anticancer Drug Screen. Data for the sgs1 mgt1 strain (AID 161);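 further: 0% = growth of cultures given vehicle only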; details: S. cerevisiae sgs1 mgt1 strain, stronger effect = higher value
Outline: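 Compounds are added to genetically altered yeast, and growth is compared with cultures given vehicle alone to give percent inhibition.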

[9] = NCI Yeast Anticancer Drug Screen. Data for the CLN2oe strain (AID 163);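 further: 0% = growth of vehicle-only control cultures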; details: S. cerevisiae CLN2oe strain, stronger effect = higher value
Outline: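 Values reflect how much compound exposure reduced yeast growth, referenced to vehicle-exposed cells. Assay organism is a strain with a defined genetic change affecting cell-cycle control.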

[10] = NCI Yeast Anticancer Drug Screen. Data for the cln2 rad14 strain (AID 165);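 further: 0% = growth equal to vehicle treated cultures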; details: S. cerevisiae cln2 rad14 strain, stronger effect = higher value
Outline: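 Relative to vehicle controls, growth inhibition of compound-treated cln2 rad14 yeast was recorded.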

[11] = NCI Yeast Anticancer Drug Screen. Data for the bub3 strain (AID 167); details: S. cerevisiae bub3 mutant strain, stronger effect = higher value
Outline: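 Yeast carrying a defined mutation is treated with each compound, and growth is compared with that of vehicle-exposed cells to give inhibition.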

[12] = NCI Yeast Anticancer Drug Screen. Data for the wt2 strain (AID 169);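 further: 0% = growth of vehicle-treated yeast cultures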; details: S. cerevisiae wt2 strain growth inhibition, stronger effect = higher value
Outline: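 Values express reduction in yeast growth under compound treatment, referenced to vehicle-treated cells.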

[13] = NCI Yeast Anticancer Drug Screen. Data for the mlh1 strain (AID 171);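 further: 0% = growth of vehicle-treated control cultures of the same strain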; details: S. cerevisiae mlh1 strain growth inhibition, stronger effect = higher value
Outline: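 Steps: expose the defined-mutant yeast strain to compound; expose a parallel culture to vehicle; measure growth; express compound effect as inhibition relative to the vehicle culture.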

[14] = NCI Yeast Anticancer Drug Screen. Data for the sgs1 strain (AID 173);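 further: 0% = growth of vehicle-only control cultures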; details: S. cerevisiae sgs1 mutant, stronger effect = higher value
Outline: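 Treat defined-mutant yeast with compound; measure growth; calculate inhibition relative to vehicle-treated cells.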

[15] = NCI Yeast Anticancer Drug Screen. Data for the mlh1 rad18 strain (AID 175); details: S. cerevisiae mlh1 rad18 strain growth inhibition, stronger effect = higher value
Outline: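 Test agents were incubated with a yeast strain of defined genotype (DNA damage repair defect). Inhibition of growth was derived by comparison with vehicle-exposed cultures.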

[16] = NCI Yeast Anticancer Drug Screen. Data for the rad18 strain (AID 177); details: S. cerevisiae rad18 mutant growth inhibition, stronger effect = higher value
Outline: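 A genetically defined yeast mutant impaired in DNA damage repair was treated with test compounds, then its growth was measured against cultures receiving vehicle alone.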

[17] = at 5.0 µM (retest, dose inferred, filed as 0.5)
[18] = at 50.0 µM (retest, dose inferred, filed as 5.0)

Measured: growth inhibition

CN(C)CCn1c2c3ccccc3ccc2c2oc(=O)c3ccccc3c21
inactive: [1]; at 1.2 µM 24% | [1]; at 3.7 µM 21% | [2]; at 1.2 µM 13% | [2]; at 3.7 µM 8% | [2]; at 11.0 µM 35% | [3]; at 1.2 µM 19% | [3]; at 3.7 µM 54% | [4]; at 1.2 µM -7% | [4]; at 3.7 µM 10% | [4]; at 11.0 µM 49% | [5]; at 1.2 µM 21% | [5]; at 3.7 µM 51% | [5]; [17] 52% | [6]; at 1.2 µM 17% | [6]; at 3.7 µM 12% | [6]; [17] -12% | [6]; at 11.0 µM 40% | [7]; at 1.2 µM 3% | [7]; at 3.7 µM -2% | [7]; at 11.0 µM 35% | [8]; [17] -1% | [9]; at 1.2 µM -2% | [9]; at 3.7 µM -3% | [9]; at 11.0 µM 36% | [10]; [17] 4% | [11]; at 1.2 µM -8% | [11]; at 3.7 µM 10% | [11]; [17] 3% | [11]; at 11.0 µM 19% | [12]; at 1.2 µM 12% | [12]; at 3.7 µM 3% | [12]; at 11.0 µM 41% | [13]; at 1.2 µM -10% | [13]; at 3.7 µM -6% | [13]; at 11.0 µM 42% | [14]; at 1.2 µM 12% | [14]; at 3.7 µM 16% | [14]; at 11.0 µM 50% | [15]; [17] 10% | [16]; at 1.2 µM 0% | [16]; at 3.7 µM -7% | [16]; at 11.0 µM 53%
active: [1]; at 11.0 µM 94% | [1]; at 33.0 µM 98% | [1]; at 100.0 µM 97% | [2]; at 33.0 µM 92% | [2]; at 100.0 µM 92% | [3]; at 11.0 µM 94% | [3]; at 33.0 µM 97% | [3]; at 100.0 µM 94% | [4]; at 33.0 µM 96% | [4]; at 100.0 µM 93% | [5]; at 11.0 µM 93% | [5]; at 33.0 µM 97% | [5]; [18] 95% | [5]; at 50.0 µM 86.5% | [5]; at 100.0 µM 92% | [6]; at 33.0 µM 95% | [6]; [18] 98% | [6]; at 50.0 µM 88.3% | [6]; at 100.0 µM 91% | [7]; at 33.0 µM 95% | [7]; at 100.0 µM 91% | [8]; [18] 93% | [8]; at 50.0 µM 89% | [9]; at 33.0 µM 90% | [9]; at 100.0 µM 89% | [10]; [18] 93% | [10]; at 50.0 µM 84.5% | [11]; at 33.0 µM 93% | [11]; [18] 95% | [11]; at 50.0 µM 86.8% | [11]; at 100.0 µM 95% | [12]; at 33.0 µM 95% | [12]; at 100.0 µM 95% | [13]; at 33.0 µM 95% | [13]; at 100.0 µM 92% | [14]; at 33.0 µM 93% | [14]; at 100.0 µM 92% | [15]; [18] 96% | [15]; at 50.0 µM 82.7% | [16]; at 33.0 µM 94% | [16]; at 100.0 µM 91%

O=C(NCCCNCCCNC(=O)c1cc(-c2ccccc2)nc2ccccc12)c1cc(-c2ccccc2)nc2ccccc12
inactive: [1]; at 1.2 µM -4% | [1]; at 3.7 µM -2% | [1]; at 11.0 µM -4% | [1]; at 33.0 µM 6% | [1]; at 100.0 µM 11% | [2]; at 1.2 µM -1% | [2]; at 3.7 µM -1% | [2]; at 11.0 µM -3% | [2]; at 33.0 µM -2% | [2]; at 100.0 µM -5% | [3]; at 1.2 µM -1% | [3]; at 3.7 µM 5% | [3]; at 11.0 µM 14% | [3]; at 33.0 µM 24% | [3]; at 100.0 µM 19% | [4]; at 1.2 µM -2% | [4]; at 3.7 µM -1% | [4]; at 11.0 µM -3% | [4]; at 33.0 µM 20% | [4]; at 100.0 µM 61% | [5]; at 1.2 µM -3% | [5]; at 3.7 µM -2% | [5]; [17] -13% | [5]; at 11.0 µM -4% | [5]; at 33.0 µM 27% | [5]; [18] 54% | [5]; at 50.0 µM 37.3% | [5]; at 100.0 µM 51% | [6]; at 1.2 µM -2% | [6]; at 3.7 µM -4% | [6]; [17] -11% | [6]; at 11.0 µM -5% | [6]; at 33.0 µM 10% | [6]; [18] 19% | [6]; at 50.0 µM 37.7% | [6]; at 100.0 µM 47% | [7]; at 1.2 µM -1% | [7]; at 3.7 µM -1% | [7]; at 11.0 µM 4% | [7]; at 33.0 µM 58% | [8]; [17] 0% | [8]; [18] -8% | [8]; at 50.0 µM 56.2% | [9]; at 1.2 µM -3% | [9]; at 3.7 µM -1% | [9]; at 11.0 µM -4% | [9]; at 33.0 µM 14% | [9]; at 100.0 µM 24% | [10]; [17] 40% | [10]; [18] 42% | [10]; at 50.0 µM 37.8% | [11]; at 1.2 µM -3% | [11]; at 3.7 µM -1% | [11]; [17] 3% | [11]; at 11.0 µM -1% | [11]; at 33.0 µM 11% | [11]; [18] 58% | [11]; at 50.0 µM 64.1% | [11]; at 100.0 µM 44% | [12]; at 1.2 µM -3% | [12]; at 3.7 µM -4% | [12]; at 11.0 µM -4% | [12]; at 33.0 µM 1% | [12]; at 100.0 µM 11% | [13]; at 1.2 µM -4% | [13]; at 3.7 µM -1% | [13]; at 11.0 µM -1% | [13]; at 33.0 µM 16% | [13]; at 100.0 µM 46% | [14]; at 1.2 µM -3% | [14]; at 3.7 µM -2% | [14]; at 11.0 µM -1% | [14]; at 33.0 µM 7% | [14]; at 100.0 µM 11% | [15]; [17] 17% | [16]; at 1.2 µM -4% | [16]; at 3.7 µM -3% | [16]; at 11.0 µM -4% | [16]; at 33.0 µM 13% | [16]; at 100.0 µM 34%
active: [7]; at 100.0 µM 82% | [15]; [18] 78% | [15]; at 50.0 µM 89.4%

COC(=O)CSSCc1ccc([N+](=O)[O-])cc1
inactive: [1]; at 1.2 µM 3% | [1]; at 3.7 µM 19% | [1]; at 11.0 µM 40% | [2]; at 1.2 µM -1% | [2]; at 3.7 µM -2% | [2]; at 11.0 µM 3% | [2]; at 33.0 µM 24% | [3]; at 1.2 µM -2% | [3]; at 3.7 µM 13% | [4]; at 1.2 µM -1% | [4]; at 3.7 µM 1% | [4]; at 11.0 µM 16% | [4]; at 33.0 µM 44% | [5]; at 1.2 µM 4% | [5]; at 3.7 µM 20% | [5]; [17] 15% | [5]; at 11.0 µM 47% | [6]; at 1.2 µM -2% | [6]; at 3.7 µM 2%
active: [1]; at 33.0 µM 75% | [1]; at 100.0 µM 98% | [2]; at 100.0 µM 83% | [3]; at 11.0 µM 70% | [3]; at 33.0 µM 93% | [3]; at 100.0 µM 98% | [4]; at 100.0 µM 98% | [5]; at 33.0 µM 85% | [5]; [18] 97% | [5]; at 50.0 µM 97.3% | [5]; at 100.0 µM 97%
